From the supplement of paper PMC11732987, “Enantioselective OTUD7B fragment discovery through chemoproteomics screening and high-throughput optimisation” (Communications Chemistry, 2025)

Experiments:
Experiment in all cases: log2 ratio of Biotin-Ahx-Ub-VS probe labelling (fragment/DMSO); higher = less target engagement (more negative = stronger competition), active = hit call of the paper (q ≤ 0.05, log2 ratio ≤ -1)
Settings in all cases: compound concentration: 200 uM; treatment time: 3 h
USP42 = biological target: T1, USP42 (UniProt Q9H9J4)
T1 sequence (whole entry): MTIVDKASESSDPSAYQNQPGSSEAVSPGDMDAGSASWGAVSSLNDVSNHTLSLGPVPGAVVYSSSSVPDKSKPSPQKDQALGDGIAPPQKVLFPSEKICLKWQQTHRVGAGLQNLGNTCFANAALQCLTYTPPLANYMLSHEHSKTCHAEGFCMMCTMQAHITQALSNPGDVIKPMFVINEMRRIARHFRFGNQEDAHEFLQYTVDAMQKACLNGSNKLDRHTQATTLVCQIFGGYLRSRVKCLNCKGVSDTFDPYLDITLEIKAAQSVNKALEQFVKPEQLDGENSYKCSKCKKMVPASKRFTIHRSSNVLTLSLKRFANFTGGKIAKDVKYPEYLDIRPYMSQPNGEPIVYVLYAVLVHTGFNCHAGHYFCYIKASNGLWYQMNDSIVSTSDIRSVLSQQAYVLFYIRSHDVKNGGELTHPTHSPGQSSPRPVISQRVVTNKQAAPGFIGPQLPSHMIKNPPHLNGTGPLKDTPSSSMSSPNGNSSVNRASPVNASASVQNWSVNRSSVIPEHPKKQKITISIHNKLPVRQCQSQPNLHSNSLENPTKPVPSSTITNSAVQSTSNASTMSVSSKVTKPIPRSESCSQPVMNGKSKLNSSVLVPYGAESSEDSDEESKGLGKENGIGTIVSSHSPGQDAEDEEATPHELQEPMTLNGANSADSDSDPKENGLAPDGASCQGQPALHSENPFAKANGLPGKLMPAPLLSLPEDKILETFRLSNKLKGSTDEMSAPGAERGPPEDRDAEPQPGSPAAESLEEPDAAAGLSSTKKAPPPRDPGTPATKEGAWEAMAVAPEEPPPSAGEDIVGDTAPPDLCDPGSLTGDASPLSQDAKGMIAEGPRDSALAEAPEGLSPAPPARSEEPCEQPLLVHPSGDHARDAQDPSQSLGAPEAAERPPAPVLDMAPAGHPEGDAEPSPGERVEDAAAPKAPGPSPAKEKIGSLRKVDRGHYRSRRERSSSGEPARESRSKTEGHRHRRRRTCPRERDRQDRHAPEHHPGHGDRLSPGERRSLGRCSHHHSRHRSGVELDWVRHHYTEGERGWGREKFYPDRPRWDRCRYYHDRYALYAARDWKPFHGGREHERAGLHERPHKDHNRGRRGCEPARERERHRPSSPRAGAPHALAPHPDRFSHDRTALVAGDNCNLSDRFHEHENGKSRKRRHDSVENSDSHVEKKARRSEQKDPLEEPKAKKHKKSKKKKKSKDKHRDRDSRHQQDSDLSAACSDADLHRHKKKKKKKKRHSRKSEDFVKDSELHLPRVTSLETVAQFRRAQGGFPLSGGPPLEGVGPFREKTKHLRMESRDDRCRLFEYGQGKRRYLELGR
Procedure, shortened: (§1)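 Lysate from HEK293T cells, 495 µg per sample in Tris/CHAPS/IGEPAL buffer with protease inhibitors, was treated for 3 h in triplicate with fragment at 200 µM or vehicle. Biotin-Ahx-Ub-VS was next added at 0.5 µM final for 1 h. The labelled DUBs were enriched with NeutrAvidin, digested with LysC and trypsin, and run by diaPASEF LC-MS/MS, with values given as average log2 fragment/vehicle ratios by unpaired t-test on global-median-normalised Spectronaut quantities of proteins with ≥2 unique peptides.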

USP46 = USP46 (UniProt P62068)
Procedure, shortened: as §1

USP47 = biological target: T2, USP47 (UniProt Q96K76)
T2 sequence (whole entry): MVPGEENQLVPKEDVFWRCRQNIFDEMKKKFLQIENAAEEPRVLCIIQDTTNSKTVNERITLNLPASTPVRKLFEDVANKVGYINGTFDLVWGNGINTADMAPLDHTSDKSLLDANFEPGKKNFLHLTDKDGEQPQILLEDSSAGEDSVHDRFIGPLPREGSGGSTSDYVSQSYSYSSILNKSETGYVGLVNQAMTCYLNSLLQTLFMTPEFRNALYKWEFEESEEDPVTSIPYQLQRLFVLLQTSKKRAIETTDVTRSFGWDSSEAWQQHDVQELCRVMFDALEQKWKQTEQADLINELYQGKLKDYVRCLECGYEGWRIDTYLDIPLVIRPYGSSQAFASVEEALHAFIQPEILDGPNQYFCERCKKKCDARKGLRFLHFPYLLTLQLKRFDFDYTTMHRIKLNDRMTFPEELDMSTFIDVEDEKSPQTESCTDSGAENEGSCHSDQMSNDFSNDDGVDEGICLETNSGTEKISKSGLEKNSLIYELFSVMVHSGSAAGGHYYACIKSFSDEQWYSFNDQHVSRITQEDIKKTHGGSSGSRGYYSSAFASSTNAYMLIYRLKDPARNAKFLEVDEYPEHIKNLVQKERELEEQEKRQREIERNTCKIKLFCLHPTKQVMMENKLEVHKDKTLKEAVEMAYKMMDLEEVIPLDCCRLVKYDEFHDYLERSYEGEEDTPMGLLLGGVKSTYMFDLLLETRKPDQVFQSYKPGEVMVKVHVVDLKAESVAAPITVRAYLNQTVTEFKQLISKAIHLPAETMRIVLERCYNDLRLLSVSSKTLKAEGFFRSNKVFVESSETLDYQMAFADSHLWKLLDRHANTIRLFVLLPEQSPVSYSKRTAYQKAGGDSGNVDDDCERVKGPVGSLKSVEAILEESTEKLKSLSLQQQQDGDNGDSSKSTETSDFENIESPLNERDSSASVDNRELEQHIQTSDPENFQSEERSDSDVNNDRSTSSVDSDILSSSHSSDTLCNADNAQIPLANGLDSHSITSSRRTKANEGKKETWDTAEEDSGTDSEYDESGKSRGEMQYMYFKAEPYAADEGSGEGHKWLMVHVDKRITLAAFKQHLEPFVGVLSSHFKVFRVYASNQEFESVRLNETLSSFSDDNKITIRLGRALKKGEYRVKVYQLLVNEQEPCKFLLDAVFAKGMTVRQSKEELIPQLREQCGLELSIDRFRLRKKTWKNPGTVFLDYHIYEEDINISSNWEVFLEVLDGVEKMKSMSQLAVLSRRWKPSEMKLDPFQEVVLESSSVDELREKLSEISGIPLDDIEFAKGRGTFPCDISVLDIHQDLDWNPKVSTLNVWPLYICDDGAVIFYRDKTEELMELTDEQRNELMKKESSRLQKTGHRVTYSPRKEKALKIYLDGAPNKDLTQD
Procedure, shortened: as §1

USP48 = biological target: T3, USP48 (UniProt Q86UV5)
T3 sequence (whole entry): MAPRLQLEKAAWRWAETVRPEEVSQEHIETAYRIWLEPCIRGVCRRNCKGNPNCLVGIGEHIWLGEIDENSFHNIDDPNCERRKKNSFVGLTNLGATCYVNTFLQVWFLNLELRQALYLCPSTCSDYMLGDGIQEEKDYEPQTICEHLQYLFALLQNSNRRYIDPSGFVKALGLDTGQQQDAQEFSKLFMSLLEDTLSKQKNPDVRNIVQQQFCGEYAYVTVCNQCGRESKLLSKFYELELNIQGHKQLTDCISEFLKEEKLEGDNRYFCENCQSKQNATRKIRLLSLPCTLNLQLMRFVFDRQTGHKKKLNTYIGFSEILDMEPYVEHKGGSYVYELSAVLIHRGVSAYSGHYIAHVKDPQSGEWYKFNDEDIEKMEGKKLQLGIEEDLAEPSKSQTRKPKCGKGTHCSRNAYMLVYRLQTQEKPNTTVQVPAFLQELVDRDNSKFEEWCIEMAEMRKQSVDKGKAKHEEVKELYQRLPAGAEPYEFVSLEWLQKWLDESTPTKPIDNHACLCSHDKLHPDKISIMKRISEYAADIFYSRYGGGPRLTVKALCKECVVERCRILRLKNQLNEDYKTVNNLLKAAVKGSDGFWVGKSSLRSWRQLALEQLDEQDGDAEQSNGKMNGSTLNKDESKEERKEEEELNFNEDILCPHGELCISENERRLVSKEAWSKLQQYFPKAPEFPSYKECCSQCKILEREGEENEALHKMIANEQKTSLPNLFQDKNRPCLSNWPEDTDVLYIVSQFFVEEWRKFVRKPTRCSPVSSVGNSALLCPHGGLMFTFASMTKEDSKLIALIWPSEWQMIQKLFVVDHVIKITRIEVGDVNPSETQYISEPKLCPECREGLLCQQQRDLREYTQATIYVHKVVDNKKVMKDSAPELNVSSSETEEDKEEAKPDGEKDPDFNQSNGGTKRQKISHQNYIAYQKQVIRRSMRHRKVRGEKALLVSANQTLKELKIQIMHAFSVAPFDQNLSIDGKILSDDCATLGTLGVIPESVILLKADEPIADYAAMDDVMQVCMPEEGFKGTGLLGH
Procedure, shortened: as §1

USP5 = biological target: T4, USP5 (UniProt P45974)
T4 sequence (whole entry): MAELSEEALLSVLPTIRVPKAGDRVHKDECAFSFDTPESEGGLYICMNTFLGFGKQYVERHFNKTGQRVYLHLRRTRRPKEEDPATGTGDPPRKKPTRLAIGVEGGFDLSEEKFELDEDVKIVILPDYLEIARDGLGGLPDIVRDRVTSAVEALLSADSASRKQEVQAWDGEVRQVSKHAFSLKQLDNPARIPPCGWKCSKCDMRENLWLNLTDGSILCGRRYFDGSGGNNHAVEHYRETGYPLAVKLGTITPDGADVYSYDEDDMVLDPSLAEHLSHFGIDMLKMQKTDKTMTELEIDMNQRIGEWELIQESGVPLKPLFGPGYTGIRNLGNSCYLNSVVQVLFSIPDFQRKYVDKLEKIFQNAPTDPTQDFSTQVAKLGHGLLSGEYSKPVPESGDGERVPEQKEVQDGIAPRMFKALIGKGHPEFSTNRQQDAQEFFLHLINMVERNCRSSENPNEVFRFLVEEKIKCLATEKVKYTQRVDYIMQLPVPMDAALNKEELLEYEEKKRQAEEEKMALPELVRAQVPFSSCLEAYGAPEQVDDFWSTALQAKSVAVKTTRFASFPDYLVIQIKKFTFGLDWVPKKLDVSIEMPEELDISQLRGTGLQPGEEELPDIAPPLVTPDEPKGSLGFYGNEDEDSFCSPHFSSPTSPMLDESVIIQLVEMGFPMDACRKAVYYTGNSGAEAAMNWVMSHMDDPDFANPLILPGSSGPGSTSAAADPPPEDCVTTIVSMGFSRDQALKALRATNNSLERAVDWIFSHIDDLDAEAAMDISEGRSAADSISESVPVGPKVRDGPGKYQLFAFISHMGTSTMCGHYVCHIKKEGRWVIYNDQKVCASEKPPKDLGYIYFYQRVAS
Procedure, shortened: as §1

USP54 = USP54 (UniProt Q70EL1)
Procedure, shortened: as §1

USP7 = USP7 (UniProt Q93009)
Procedure, shortened: as §1

USP8 = biological target: T5, USP8 (UniProt P40818)
T5 sequence (whole entry): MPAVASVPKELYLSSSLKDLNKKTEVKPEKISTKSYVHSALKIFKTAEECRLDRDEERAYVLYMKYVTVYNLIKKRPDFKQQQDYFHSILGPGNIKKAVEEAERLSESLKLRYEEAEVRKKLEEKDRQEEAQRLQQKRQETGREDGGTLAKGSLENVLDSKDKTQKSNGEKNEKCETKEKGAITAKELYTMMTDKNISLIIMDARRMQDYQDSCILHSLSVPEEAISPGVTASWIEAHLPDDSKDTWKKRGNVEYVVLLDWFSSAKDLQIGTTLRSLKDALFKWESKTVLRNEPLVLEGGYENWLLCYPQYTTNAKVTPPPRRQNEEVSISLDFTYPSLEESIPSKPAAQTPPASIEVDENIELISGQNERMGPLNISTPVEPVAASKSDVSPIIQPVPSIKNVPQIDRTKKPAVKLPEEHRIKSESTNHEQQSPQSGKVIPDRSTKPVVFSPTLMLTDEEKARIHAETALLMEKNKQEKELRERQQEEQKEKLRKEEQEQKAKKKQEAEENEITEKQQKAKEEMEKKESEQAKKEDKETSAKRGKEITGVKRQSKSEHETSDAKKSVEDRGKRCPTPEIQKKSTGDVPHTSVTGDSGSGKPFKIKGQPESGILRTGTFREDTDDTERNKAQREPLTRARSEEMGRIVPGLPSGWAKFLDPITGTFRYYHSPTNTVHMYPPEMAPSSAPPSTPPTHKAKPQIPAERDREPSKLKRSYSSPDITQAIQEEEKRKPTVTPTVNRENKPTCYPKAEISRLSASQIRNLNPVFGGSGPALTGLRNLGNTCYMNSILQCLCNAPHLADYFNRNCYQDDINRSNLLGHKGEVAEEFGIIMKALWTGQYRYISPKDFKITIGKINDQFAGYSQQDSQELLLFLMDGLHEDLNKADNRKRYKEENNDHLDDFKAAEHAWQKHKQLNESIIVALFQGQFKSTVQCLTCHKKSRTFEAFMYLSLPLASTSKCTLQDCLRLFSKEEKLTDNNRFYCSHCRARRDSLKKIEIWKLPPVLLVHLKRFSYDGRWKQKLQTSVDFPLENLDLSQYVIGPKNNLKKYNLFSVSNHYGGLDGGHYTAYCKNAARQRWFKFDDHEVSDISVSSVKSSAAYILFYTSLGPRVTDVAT
Procedure, shortened: as §1

USP9X = USP9X (UniProt Q93008)
Procedure, shortened: as §1

UniProt O00487 = biological target: UniProt O00487
Procedure, shortened: as §1

Measured: log2 ratio of Biotin-Ahx-Ub-VS probe labelling

Sequence of USP9X (Q93008 whole entry): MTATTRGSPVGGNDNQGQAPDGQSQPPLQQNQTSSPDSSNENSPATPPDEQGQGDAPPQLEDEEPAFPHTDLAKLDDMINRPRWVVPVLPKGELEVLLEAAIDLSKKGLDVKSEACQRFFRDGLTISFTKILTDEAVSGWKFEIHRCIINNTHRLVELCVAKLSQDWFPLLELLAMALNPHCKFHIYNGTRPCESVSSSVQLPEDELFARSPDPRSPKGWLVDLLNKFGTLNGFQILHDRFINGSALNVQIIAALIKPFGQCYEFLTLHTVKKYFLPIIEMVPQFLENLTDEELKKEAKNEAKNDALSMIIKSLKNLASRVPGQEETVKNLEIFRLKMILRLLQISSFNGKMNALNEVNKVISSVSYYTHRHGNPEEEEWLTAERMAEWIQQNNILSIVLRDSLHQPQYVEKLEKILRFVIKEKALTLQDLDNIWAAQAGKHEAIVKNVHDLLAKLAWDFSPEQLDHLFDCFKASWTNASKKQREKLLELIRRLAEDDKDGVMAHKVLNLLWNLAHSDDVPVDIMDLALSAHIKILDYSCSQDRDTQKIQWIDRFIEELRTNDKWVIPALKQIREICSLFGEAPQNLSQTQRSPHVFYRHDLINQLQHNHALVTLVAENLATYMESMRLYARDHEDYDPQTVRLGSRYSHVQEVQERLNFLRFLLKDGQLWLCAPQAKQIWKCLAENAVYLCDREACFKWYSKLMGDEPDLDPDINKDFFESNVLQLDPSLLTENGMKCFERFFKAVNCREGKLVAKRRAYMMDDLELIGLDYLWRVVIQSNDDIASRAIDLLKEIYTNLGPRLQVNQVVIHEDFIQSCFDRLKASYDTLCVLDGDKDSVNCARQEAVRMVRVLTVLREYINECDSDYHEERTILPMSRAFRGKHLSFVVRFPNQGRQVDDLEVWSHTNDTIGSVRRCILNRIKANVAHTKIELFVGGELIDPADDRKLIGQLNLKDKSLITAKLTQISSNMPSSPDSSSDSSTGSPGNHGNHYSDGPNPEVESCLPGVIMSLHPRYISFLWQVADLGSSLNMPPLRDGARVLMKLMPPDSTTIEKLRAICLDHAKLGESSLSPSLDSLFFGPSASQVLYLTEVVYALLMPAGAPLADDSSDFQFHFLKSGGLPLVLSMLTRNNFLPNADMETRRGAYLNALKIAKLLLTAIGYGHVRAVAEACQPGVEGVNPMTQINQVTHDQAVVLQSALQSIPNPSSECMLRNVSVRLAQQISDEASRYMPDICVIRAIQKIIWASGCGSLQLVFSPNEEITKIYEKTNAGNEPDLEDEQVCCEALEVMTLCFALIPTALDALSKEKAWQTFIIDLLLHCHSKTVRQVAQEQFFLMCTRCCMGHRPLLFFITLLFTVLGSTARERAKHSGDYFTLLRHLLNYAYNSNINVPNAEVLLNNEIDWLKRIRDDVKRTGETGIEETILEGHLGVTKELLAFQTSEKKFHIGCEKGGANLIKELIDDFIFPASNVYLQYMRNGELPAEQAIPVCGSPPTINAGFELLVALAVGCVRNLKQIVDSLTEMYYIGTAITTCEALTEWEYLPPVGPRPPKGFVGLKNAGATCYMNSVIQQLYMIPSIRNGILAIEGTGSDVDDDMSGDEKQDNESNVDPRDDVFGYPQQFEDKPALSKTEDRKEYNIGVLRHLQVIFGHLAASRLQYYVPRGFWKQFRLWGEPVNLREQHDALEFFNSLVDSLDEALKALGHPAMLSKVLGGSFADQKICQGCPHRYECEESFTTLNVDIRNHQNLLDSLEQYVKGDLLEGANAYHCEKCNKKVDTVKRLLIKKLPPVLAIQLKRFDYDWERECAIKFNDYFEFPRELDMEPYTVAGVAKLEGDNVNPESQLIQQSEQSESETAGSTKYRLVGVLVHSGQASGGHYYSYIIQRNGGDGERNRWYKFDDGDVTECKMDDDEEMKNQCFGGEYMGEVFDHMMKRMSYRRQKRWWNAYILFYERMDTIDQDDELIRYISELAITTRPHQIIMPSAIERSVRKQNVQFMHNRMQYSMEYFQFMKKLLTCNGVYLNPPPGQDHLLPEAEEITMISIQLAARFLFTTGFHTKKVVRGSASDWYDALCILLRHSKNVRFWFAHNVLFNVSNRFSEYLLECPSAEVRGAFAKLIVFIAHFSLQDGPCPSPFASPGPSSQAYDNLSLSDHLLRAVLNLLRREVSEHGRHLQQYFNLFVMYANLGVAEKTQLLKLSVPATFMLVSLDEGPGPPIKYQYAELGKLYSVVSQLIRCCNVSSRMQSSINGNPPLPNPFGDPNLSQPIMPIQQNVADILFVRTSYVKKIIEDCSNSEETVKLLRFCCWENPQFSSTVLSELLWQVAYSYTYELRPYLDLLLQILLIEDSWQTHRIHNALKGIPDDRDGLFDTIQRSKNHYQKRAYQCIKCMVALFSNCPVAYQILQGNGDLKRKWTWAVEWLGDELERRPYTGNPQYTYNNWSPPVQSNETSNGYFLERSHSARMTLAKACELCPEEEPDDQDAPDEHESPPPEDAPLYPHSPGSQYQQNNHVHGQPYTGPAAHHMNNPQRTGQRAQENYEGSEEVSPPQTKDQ
Sequence of USP7 (Q93009 whole entry, looked up): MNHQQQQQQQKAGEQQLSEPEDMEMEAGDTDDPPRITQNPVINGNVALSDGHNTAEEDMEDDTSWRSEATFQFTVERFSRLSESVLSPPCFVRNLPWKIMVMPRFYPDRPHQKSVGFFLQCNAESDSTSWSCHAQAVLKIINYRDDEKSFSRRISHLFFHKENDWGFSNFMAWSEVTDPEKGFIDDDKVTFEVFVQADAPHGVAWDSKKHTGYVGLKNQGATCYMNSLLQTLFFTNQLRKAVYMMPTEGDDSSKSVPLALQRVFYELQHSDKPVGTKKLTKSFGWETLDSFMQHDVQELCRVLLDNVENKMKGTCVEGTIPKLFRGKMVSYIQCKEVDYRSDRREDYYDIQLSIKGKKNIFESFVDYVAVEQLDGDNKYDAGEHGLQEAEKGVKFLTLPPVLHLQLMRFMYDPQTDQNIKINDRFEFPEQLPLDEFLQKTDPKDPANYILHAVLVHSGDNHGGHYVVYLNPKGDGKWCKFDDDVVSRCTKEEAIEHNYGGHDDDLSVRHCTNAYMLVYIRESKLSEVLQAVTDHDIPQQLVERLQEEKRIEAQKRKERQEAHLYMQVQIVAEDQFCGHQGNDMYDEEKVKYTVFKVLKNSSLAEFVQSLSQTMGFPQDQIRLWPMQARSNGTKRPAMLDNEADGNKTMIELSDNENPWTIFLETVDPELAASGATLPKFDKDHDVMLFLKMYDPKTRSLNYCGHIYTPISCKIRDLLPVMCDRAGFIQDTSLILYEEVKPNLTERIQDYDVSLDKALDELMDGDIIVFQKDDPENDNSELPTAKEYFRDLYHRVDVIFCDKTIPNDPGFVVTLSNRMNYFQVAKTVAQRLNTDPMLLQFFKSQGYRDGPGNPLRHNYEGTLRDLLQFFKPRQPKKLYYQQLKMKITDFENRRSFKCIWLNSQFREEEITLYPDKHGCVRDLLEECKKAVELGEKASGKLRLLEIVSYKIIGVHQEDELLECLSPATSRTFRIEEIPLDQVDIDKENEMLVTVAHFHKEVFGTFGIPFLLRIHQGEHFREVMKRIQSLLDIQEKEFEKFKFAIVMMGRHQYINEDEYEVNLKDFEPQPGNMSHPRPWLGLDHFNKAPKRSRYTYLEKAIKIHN
Sequence of UniProt O00487 (O00487 whole entry): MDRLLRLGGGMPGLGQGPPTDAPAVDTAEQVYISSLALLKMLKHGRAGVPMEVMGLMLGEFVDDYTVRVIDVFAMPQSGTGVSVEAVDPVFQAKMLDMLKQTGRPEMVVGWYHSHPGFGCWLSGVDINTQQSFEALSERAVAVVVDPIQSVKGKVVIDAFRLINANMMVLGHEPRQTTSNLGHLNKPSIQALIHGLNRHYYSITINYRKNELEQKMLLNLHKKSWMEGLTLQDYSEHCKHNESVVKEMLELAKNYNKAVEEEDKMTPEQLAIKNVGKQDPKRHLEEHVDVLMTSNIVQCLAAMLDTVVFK
Sequence of USP46 (P62068 whole entry): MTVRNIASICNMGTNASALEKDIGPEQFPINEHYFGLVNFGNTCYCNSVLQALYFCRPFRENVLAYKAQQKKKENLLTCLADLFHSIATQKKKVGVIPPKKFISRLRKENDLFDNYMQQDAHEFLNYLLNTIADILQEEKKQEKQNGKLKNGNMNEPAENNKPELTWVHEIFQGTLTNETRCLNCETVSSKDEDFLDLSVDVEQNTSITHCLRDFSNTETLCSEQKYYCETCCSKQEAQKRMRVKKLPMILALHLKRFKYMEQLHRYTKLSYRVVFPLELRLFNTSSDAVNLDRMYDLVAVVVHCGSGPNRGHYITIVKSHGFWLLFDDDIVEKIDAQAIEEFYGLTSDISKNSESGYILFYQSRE

CCCn1nccc1NC(=O)CCl
inactive: USP42 0.302 | USP46 -0.137 | USP47 -0.323 | USP48 -0.124 | USP5 -0.757 | USP54 0.705 | USP7 -0.254 | USP8 -0.318 | USP9X -0.239 | UniProt O00487 -0.102

O=C(CCl)NCc1noc(C2CC2)n1
inactive: USP42 -0.112 | USP46 -0.0864 | USP47 -0.0714 | USP48 -0.135 | USP5 -0.183 | USP54 1.02 | USP7 -0.262 | USP8 -0.421 | USP9X -0.268 | UniProt O00487 -0.16

CC(NC(=O)CCl)c1noc(Cc2ccccc2)n1 (stereo not given)
inactive: USP42 0.115 | USP46 -0.0371 | USP47 0.0165 | USP48 -0.394 | USP5 -0.388 | USP54 0.507 | USP7 -0.475 | USP8 -0.579 | USP9X -0.262 | UniProt O00487 -0.231
